Screen size: about 4,500 compounds; about 200 (4.4%) were called active. This is one part of a sample in which actives are shown more often than they occur. Unmarked numbers belong to inactive results.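 The calls were made as follows: active = cell survival measured by absorbance rises more than 2.5-fold over infected cells without compound; inactive = the rest.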
Test: survival after telomere uncapping, modulators, primary screen, cell-based (AID 1259312);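 also: virus expresses mutant telomerase RNA that uncaps telomeres and kills cells; compound added 2 days after infection so exposure lasts 3 days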
Details: HCT116 + Ad-hTR-mut, MTT, 5 d; at 10 µM, active compounds read high
`c1ccc2c(c1)nnn2CN1CCN(c2ccc3c(c2)OCO3)CC1` showed a fold change of -1.48. In the case of `CN=C1/C(=N/O)C=CC2CCCCC12` (stereo not given), the fold change is reported as “inactive”. With `NC(=O)c1[nH]ncc1[N+](=O)[O-]` the fold change was 1.08. For `COC(=O)c1nonc1N`, the fold change was -1.05. Compound `NCCCNc1ccc(Cl)cc1[N+](=O)[O-]` has a fold change of -1.5. Compound `O=C(Cc1cccs1)NCCN1CCOCC1` has a fold change of -1.05. For `O=c1c(C=NCc2cccs2)c(C(F)(F)F)[nH]n1-c1nc2ccccc2s1`, the fold change was “inactive”. For `Cc1[nH]nc2c1C1(C(=O)Nc3cc(Br)ccc31)C(C#N)=C(N)O2` (stereo not given), the fold change was 3.96 (active). Compound `COC(=O)Nc1ncc(CN2CCOCC2)s1` has a fold change of -2.39. With `CCc1cc(C=C(Cl)Cl)oc(=O)c1C` the fold change was -1.84. `O=c1ccc2ccccc2[nH]1` gave a fold change of -1.85. Work on `OC[C@H]1O[C@@H](O[C@@H]2[C@@H](CO)O[C@](O)(CO)[C@H]2O)[C@H](O)[C@@H](O)[C@H]1O` yielded a fold change of 1.55. For `O=S(=O)(c1ccc(Cl)cc1)N1CCc2ccccc21`, the fold change was 4.39 (active). In the case of `CC(C)CC(=O)NC1CCCCCC1`, the fold change is reported as -1.5. With `O=[N+]([O-])c1cc(CN2CCCC2)c2cccnc2c1O` the fold change was 3.06 (active). In the case of `CN1CC(C(=O)Nc2ccc3c4c(cccc24)CC3)CC1=O` (stereo not given), the fold change is reported as 1.08. `NC(=O)c1c(NC(=O)C2COc3ccccc3O2)sc2c1CCCC2` (stereo not given) gave a fold change of -1.9. With `CS(=O)(=O)Nc1ccc(Br)cn1` the fold change was -1.27. `COc1ccc(C(O)c2nccn2C)cc1OC` (stereo not given) gave a fold change of -1.55. For `CCc1sc(/C=C(/C#N)C(=O)OC)cc1[N+](=O)[O-]`, the fold change was -2.59. In the case of `Brc1cccc(-c2nnc(SCc3ccon3)o2)c1`, the fold change is reported as -2.29. For `O=[N+]([O-])c1ccc(N=Cc2cc(Br)cc([N+](=O)[O-])c2O)cc1`, the fold change was “inactive”. For `COC(=O)C1=c2s/c(=C/c3ccncc3)c(=O)n2C(c2ccncc2)C(C#N)=C1N` (stereo not given), the fold change was 1.32. `O=[N+]([O-])c1ccc(OC2OC(CO)C(O)C(O)C2O)cc1` (stereo not given) gave a fold change of 1.11. With `O=c1c2ccccc2c2nc3c(c(-c4cccc(Br)c4)c12)c(=O)c1ccccc13` the fold change was -1.26. In the case of `Brc1csc(-c2cc(Br)cs2)c1`, the fold change is reported as -1.44. With `Cc1nc(N=C(N)N)nc2ccccc12` the fold change was 3.38 (active). Work on `O=C1ON=C(c2ccccc2)/C1=C/N1CCCCC1` yielded a fold change of -1.47. For `O=S(=O)(NCC1CCCO1)c1ccc(Br)cc1` (stereo not given), the fold change was 3.1 (active). `O=[N+]([O-])c1ccc(N2CCOCC2)c(S(=O)(=O)N2CCOCC2)c1` showed a fold change of -1.09. Compound `CC(C)(C)[Si](C)(C)N1C(=O)C[C@H]1C(=O)O` has a fold change of 1.19. With `CS(=O)(=O)Nc1ccc2c3c(cccc13)CC2` the fold change was 2.67 (active). For `O=[N+]([O-])c1ccc(C=NC2CCCc3c2[nH]c2ccc(Br)cc32)cc1` (stereo not given), the fold change was 1.22. With `O=[N+]([O-])c1cccc(S(=O)(=O)N2CCCC2)c1` the fold change was 3.3 (active). In the case of `CC1(C)Nc2ccccc2-c2c1ssc2=S`, the fold change is reported as 4.78 (active). For `c1ccc(N/N=C2/C/C(=N\Nc3ccccc3)c3ccccc32)cc1`, the fold change was -1.1. `O=[N+]([O-])c1ccc(N2CCN(S(=O)(=O)c3ccc(Cl)cc3)CC2)cc1` showed a fold change of -1.84. Compound `CCCc1ccn(CCSCC)c1-c1cccs1` has a fold change of -2.47. Compound `O=C1/C(=C/c2ccc3c(c2)OCO3)CCc2ccccc21` has a fold change of -2.22. `O=C(Nc1ccc2c(c1)OCCO2)C1CC(=O)N(C2CCCCC2)C1` (stereo not given) gave a fold change of -1.27. For `CC1(C)CC(=O)C2=C(C1)OC(N)=C(C#N)C2c1cccs1` (stereo not given), the fold change was 4.33 (active). With `O=[N+]([O-])c1ccc(NCCO)c([N+](=O)[O-])c1` the fold change was 1.74. For `O=c1[nH]nc(CSCc2ccc3nsnc3c2)[nH]1`, the fold change was “active”. For `OCCN=Cc1c(O)ccc2ccccc12`, the fold change was “inactive”. `CCNCCNc1ccc([N+](=O)[O-])cc1Cl` gave a fold change of 1.86. For `O=S(=O)(c1ccccc1)N1CCN(C(c2ccccc2)c2ccccc2)CC1`, the fold change was 3.51 (active). `O=C(CCn1cnnn1)Nc1nc2cc(OC(F)(F)F)ccc2s1` gave a fold change of 1.2. In the case of `Oc1c(Br)cc(Br)cc1C=Nc1ccc(Br)cc1`, the fold change is reported as “inactive”. In the case of `CCOC(=O)c1c(C)nn2cc(-n3cc([N+](=O)[O-])cn3)cnc12`, the fold change is reported as 5.25 (active). Work on `N#CC(C(N)=S)=P(c1ccccc1)(c1ccccc1)c1ccccc1` yielded a fold change of -1.25. Work on `Cc1ccc(-c2nnc(CSc3nnc(-c4ccccc4)o3)o2)n1C` yielded a fold change of -1.36. For `OCC1OC(OC2OC(CO)C(O)C(O)C2O)C(O)C(O)C1O` (stereo not given), the fold change was -1.63. For `O=C(O)CCCn1c(O)c(/C=C2/C=c3ccccc3=NC2=O)sc1=S`, the fold change was “active”. For `NNc1cc(Cl)ccc1[N+](=O)[O-]`, the fold change was 3.68 (active). `COc1ccc(N2C(=O)/C(=C\N3CCN(C)CC3)SC2=S)cc1` showed a fold change of -1.11. With `COc1ccc(C2C3CCC=C3C(C#N)=C(N)C2(C#N)C#N)cc1` (stereo not given) the fold change was -1.15. With `CC1CC[C@H](C(C)C)C(O)C1` (stereo not given in full) the fold change was -1.42. In the case of `O=c1[nH]c(O)c(C=Nc2cc(Cl)ccc2O)c(=O)[nH]1`, the fold change is reported as “inactive”. `O=C1NC(=O)/C(=C/c2cc(Br)ccc2OCc2ccc(F)cc2)N1` showed a fold change of -1.15. For `N#CC1=C(N)Oc2c(c3ccccc3oc2=O)C12C(=O)Nc1ccc(Br)cc12` (stereo not given), the fold change was 2.59 (active). In the case of `COc1ccc(N=Nc2c(N)n[nH]c2N)cc1`, the fold change is reported as “active”. `CN(C)c1ccc(NC(=O)c2sc(=S)[nH]c2N)cc1` gave a fold change of -1.46. For `COc1cc2c(cc1N=Cc1cc(Br)ccc1O)oc1ccccc12`, the fold change was “inactive”. `NC(=O)c1c(NC(=O)CN2CCCCC2)sc2c1CCCC2` showed a fold change of -1.75. With `Clc1ccccc1/C=C/c1nnc(-c2ccccc2Cl)o1` the fold change was -1.03. For `COc1ccc(NS(=O)(=O)c2ccc(N=Cc3cc(Br)cc(Br)c3O)cc2)nn1`, the fold change was “inactive”. In the case of `N#C/C(=C\c1ccc2c(c1)OCO2)c1ccccn1`, the fold change is reported as -2.23. In the case of `COc1ccc(-c2nc3sc(-c4ccc(OC)c(OC)c4)nc3s2)cc1OC`, the fold change is reported as -4.78. Work on `Cc1sc2c(c1C)C(=O)NC(/C=C/c1ccc3c(c1)OCO3)N2` (stereo not given) yielded a fold change of -1.11. In the case of `O=C(C[n+]1ccccc1)c1cccs1`, the fold change is reported as 4.15 (active). `c1ccc2cc3[nH]c(CN4CCOCC4)nc3cc2c1` gave a fold change of 1.25. Work on `CC1(C)CC2CC(C)(CN2S(=O)(=O)c2ccc(N)cc2)C1` (stereo not given) yielded a fold change of -1.15. `Cn1c2c(c(=O)[nH]c1=O)C(c1ccccc1)C1=C(N2)c2ccccc2C1=O` (stereo not given) gave a fold change of -6.31. With `O=C1c2cccc(Cl)c2C(=O)c2cccc(Cl)c21` the fold change was -1.08. Work on `NC(CC(=O)O)C(=O)O` (stereo not given) yielded a fold change of 1.14. Compound `Nc1cccc(S(=O)(=O)N2CCCC2)c1` has a fold change of -1.08. Compound `NC(=O)c1no[n+]([O-])c1C(N)=O` has a fold change of -1.25. For `O=C1CCCN1c1ccc(S(=O)(=O)Nc2ccc3oc4c(c3c2)CCCC4)cc1`, the fold change was 1.03. With `CC1(C)C=Cc2c(c3ccccc3[nH]c2=O)O1` the fold change was -1.4. Work on `CC(=O)Nc1ccc(S(=O)(=O)N2CCCC2C(=O)NC2CC2)cc1` (stereo not given) yielded a fold change of -1.03. In the case of `COCCNS(=O)(=O)c1cc(Cl)ccc1Cl`, the fold change is reported as 2.95 (active). In the case of `Cc1ccc(-c2n[nH]c(=S)n2C)cc1Cl`, the fold change is reported as -1.92. For `S=c1[nH]nc(Cc2n[nH]c(=S)n2Cc2ccccc2)n1Cc1ccccc1`, the fold change was 4.65 (active). `N#CC1=C(N)C(C#N)=c2s/c(=C/c3ccc(Cl)cc3Cl)c(=O)n2C1c1ccc(Cl)cc1Cl` (stereo not given) gave a fold change of -1.24. `CN1CCC2(CC1)C(C#N)=C(N)Oc1n[nH]c(C(=O)OC(C)(C)C)c12` showed a fold change of -1.08. `O=C(O)CCSc1ncnc2ccccc12` showed a fold change of -3.11. With `CN1C(=O)/C(=C2\SC(=S)N(CCS(=O)(=O)O)C2=O)c2ccccc21` the fold change was 4.3 (active). `Oc1ccc2c(c1)c1c3n2CCNC3CCC1` (stereo not given) showed a fold change of -1.09. For `N#Cc1c(N)nc2c(c1-c1cccnc1)CCCCC2`, the fold change was -6.99. With `CCOC(=O)c1csc(N)n1` the fold change was 2.59 (active). For `Cc1c(C(=O)OC(C)C)sc(NC(=O)C(F)(F)C(F)(F)C(F)(F)C(F)(F)F)c1C(=O)OC(C)C`, the fold change was -1.73. Compound `CCc1ccc(C2C(C#N)=C(N)OC3=C2C(=O)CCC3)s1` (stereo not given) has a fold change of 1.35. `N=C1SCC(=O)N1c1nccs1` gave a fold change of 1.78. In the case of `CN1CCN(Cc2cc([N+](=O)[O-])c(O)c3ncccc23)CC1`, the fold change is reported as 2.98 (active). `CC(C)(C)c1ccc(-c2nnc(-c3ccc(Cl)cc3Cl)o2)cc1` showed a fold change of -1.32. With `COC(=O)C1=C(C)OC(N)=C(C#N)C1c1cccs1` (stereo not given) the fold change was -1.65. In the case of `O=S(=O)(NCc1cccnc1)c1cc(Cl)ccc1Cl`, the fold change is reported as 3.37 (active). `Cc1cc(C)nc(Sc2ccc3nsnc3c2[N+](=O)[O-])n1` gave a fold change of 2.01. For `COC(=O)C1=C(N)C(C(=O)OC)=c2s/c(=C/c3cccnc3)c(=O)n2C1c1cccnc1` (stereo not given), the fold change was 1.8. In the case of `Oc1ccc2ccccc2c1C=NCCCCCCN=Cc1c(O)ccc2ccccc12`, the fold change is reported as “inactive”. `C=CCn1c(-c2ccc(Cl)cc2Cl)n[nH]c1=S` gave a fold change of 1.34. For `CC(=O)Nc1sc2c(c1C(N)=O)CCCCC2`, the fold change was 1.05. `O=S(=O)(c1ccccc1)N1CCN(CCO)CC1` gave a fold change of -1.34. For `CN(C)c1ccc(/C=C2\C(=O)ON=C2c2cccc(I)c2)cc1`, the fold change was -1.18. In the case of `Cc1ccc(-c2noc(COc3ccc4c(c3)OCO4)n2)cc1`, the fold change is reported as 1.5. `O=C(Nc1sc2c(c1C(=O)Nc1ccc(Br)cc1)CCC2)c1cccs1` gave a fold change of 1.12. `N=C1S/C(=C/c2cn[nH]c2-c2ccc(F)cc2)C(=O)N1c1nonc1N` gave a fold change of -1.44. `N#CC1(C#N)C(c2ccc(O)cc2)C(C(=O)c2ccccc2)N2c3ccccc3C=CC21` (stereo not given) showed a fold change of 1.02. In the case of `Brc1ccccc1-c1nnc(C(c2ccccc2)c2ccccc2)o1`, the fold change is reported as -1.33. Work on `O=C1C2C3CC(C(Br)C3Br)C2C(=O)N1c1ccc(Br)cc1` (stereo not given) yielded a fold change of 1.06.

Reference: PubChem BioAssay AID1259312 (Keith Lab, Institute of Cancer Science, University of …, 2017)
